Test results as given in PubChem BioAssay.
Active and inactive are the calls of the source.

How the values were obtained:
[1] = small molecules captured by biotinylated probe aFSTL3 – biochemical, small-molecule microarray, fluorescence 635/667, stem cell growth factor project, primary screen (AID 1064); settings: higher = more signal;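 further: measures binding of the biotinylated anti-FSTL3 antibody to printed compounds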
[2] = binders from COS7 lysate, DM2A8 probe, primary screen, torsin A project, cell lysate, small-molecule microarray, fluorescence 635/667 (AID 1065); settings: higher = more signal, COS7 lysate expressing mutant human TOR1A
[3] = small molecules captured by biotinylated probe aFGF2 – biochemical, small-molecule microarray, fluorescence 635/667, stem cell growth factor project, primary screen (AID 1067); settings: higher = more signal;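 further: measures binding of biotinylated aFGF2 protein to printed compounds on slides; z-score merges feature fluorescence and signal-to-noise across triplicate slides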
[4] = small molecules captured by biotinylated probe aFGF10 – biochemical, small-molecule microarray, fluorescence 635/667, stem cell growth factor project, primary screen (AID 1071); settings: higher = more signal;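 further: score merges 667 nm spot intensity and signal to noise from triplicate slides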
[5] = target: Neurogenic locus notch homolog protein 2 (Homo sapiens) (UniProt Q04721); experiment: small molecules binding Notch2 protein – biochemical, small-molecule microarray, 635 nm fluorescence, stem cell growth factors, primary screen (AID 1073); settings: higher = more signal
[6] = target: Pro-neuregulin-1, membrane-bound isoform (Homo sapiens) (UniProt Q02297); experiment: small molecules binding neuregulin-1 protein – biochemical, small-molecule microarray, fluorescence 635/667, psychiatric disease protein project, primary screen (AID 1075); settings: NRG1 binding, 635 nm fluorescence, higher = more signal;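 further: score combines 667 nm spot fluorescence with signal to noise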
[7] = test system: Neuregulin-1 EGF-like domain; experiment: small molecules binding NRG1 EGF domain – biochemical, small-molecule microarray, 635 nm fluorescence, primary screen (AID 1081); settings: higher = more signal;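 further: binding of the protein to compounds printed on small-molecule microarray slides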
[8] = FRG1 expression reporter modulators in myotubes – cell-based, C2C12 myotubes, firefly/Renilla luciferase, luminescence, FRG1 inhibition for FSHD, primary screen (AID 1084); settings: FRG1 promoter luciferase, higher = more signal, called active from +8 up or from −8 down
[9] = small molecules captured by biotinylated probe aFST – biochemical, small-molecule microarray, fluorescence 635/667, stem cell growth factor project, primary screen (AID 1086); settings: higher = more signal;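 further: score merges 667 nm fluorescence with signal-to-noise of each printed compound spot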
[10] = binders of probe aHhip on microarray, primary screen, stem cell growth factor project, biochemical, small-molecule microarray, fluorescence 635/667 (AID 1087); settings: higher = more signal;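 further: score merges spot fluorescence at 667nm with spot signal to noise ratio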
[11] = test system: PRMT1 (protein arginine N-methyltransferase 1); experiment: small molecules binding arginine methyltransferase PRMT1 – biochemical, small-molecule microarray, 635 nm fluorescence, primary screen (AID 1088); settings: higher = more signal;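 further: binding of Prmt1 protein to compounds spotted on small-molecule microarray slides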
[12] = growth effects on S. cerevisiae YJM789 – YJM789 clinical isolate, OD600, 24 h, basal, primary screen (AID 1089); settings: higher = more signal, called active from +8 up or from −8 down;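 further: growth of clinical yeast isolate S. cerevisiae YJM 789 seeded 1000 cells per well; test concentration not given here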
[13] = S. pombe growth modifiers, basal conditions – strain 972, OD600, 24 h, no modulator, primary screen (AID 1090);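 further: basal condition with compound alone and no growth modifier present; test concentration not given here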; settings: S. pombe 972 growth, higher = more signal, called active from +8 up or from −8 down
[14] = budding yeast growth modifiers under rapamycin – strain BY4716, OD600, 96 h, primary screen (AID 1091); further: test concentration not given here; settings: S. cerevisiae BY4716 + rapamycin, higher = more signal, called active from +8 up or from −8 down
[15] = target: Torsin-1A-interacting protein 2 (Homo sapiens) (UniProt Q8NFQ8); experiment: small molecules binding lysate-expressed LULL1 – cell lysate, human LULL1 lysate, 635/667 nm fluorescence, primary screen (AID 1092); settings: small-molecule microarray, hLULL1 lysate binding, 635 nm fluorescence; higher = more signal;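 further: probe is lysate of COS7 cells overexpressing human LULL1; score merges per-feature 667 nm fluorescence with signal-to-noise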
[16] = optical density change of DRC41 E. coli – strain DRC41, OD650, 24 h, E. coli filamentation project, primary screen (AID 1093);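 further: MC1000 strain lacking acrAB efflux and sulA so SOS filamentation is blocked; test concentration not given here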; settings: E. coli DRC41 growth, higher = more signal, called active from +8 up or from −8 down
[17] = probe aLefty2 binding to arrayed compounds – biochemical, biotinylated probe, 635/667 nm fluorescence, primary screen (AID 1094); settings: small-molecule microarray, higher = more signal;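 further: score merges spot fluorescence near 667 nm with spot signal-to-noise ratio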
[18] = test system: Noggin (protein binding on small-molecule microarray); experiment: small molecules binding Noggin protein – biochemical, 635/667 nm fluorescence, primary screen (AID 1095); settings: 635 nm fluorescence, higher = more signal;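 further: score merges 667 nm feature fluorescence with signal to noise over triplicate slides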
[19] = target: Neurogenic locus notch homolog protein 3 (Homo sapiens) (UniProt Q9UM47); experiment: small molecules binding NOTCH3 protein – biochemical, 635/667 nm fluorescence, primary screen (AID 1096); settings: small-molecule microarray, 635 nm fluorescence, higher = more signal
[20] = probe aEGFR binding to arrayed compounds – biochemical, biotinylated probe, 635/667 nm fluorescence, primary screen (AID 1097); settings: small-molecule microarray, higher = more signal;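 further: probe is a biotinylated anti-EGFR antibody binding compounds printed on slides; score combines fluorescence near 667 nm and signal to noise of each spot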

Sequence of Neurogenic locus notch homolog protein 2 (Homo sapiens) (Q04721 whole entry, looked up, canonical isoform): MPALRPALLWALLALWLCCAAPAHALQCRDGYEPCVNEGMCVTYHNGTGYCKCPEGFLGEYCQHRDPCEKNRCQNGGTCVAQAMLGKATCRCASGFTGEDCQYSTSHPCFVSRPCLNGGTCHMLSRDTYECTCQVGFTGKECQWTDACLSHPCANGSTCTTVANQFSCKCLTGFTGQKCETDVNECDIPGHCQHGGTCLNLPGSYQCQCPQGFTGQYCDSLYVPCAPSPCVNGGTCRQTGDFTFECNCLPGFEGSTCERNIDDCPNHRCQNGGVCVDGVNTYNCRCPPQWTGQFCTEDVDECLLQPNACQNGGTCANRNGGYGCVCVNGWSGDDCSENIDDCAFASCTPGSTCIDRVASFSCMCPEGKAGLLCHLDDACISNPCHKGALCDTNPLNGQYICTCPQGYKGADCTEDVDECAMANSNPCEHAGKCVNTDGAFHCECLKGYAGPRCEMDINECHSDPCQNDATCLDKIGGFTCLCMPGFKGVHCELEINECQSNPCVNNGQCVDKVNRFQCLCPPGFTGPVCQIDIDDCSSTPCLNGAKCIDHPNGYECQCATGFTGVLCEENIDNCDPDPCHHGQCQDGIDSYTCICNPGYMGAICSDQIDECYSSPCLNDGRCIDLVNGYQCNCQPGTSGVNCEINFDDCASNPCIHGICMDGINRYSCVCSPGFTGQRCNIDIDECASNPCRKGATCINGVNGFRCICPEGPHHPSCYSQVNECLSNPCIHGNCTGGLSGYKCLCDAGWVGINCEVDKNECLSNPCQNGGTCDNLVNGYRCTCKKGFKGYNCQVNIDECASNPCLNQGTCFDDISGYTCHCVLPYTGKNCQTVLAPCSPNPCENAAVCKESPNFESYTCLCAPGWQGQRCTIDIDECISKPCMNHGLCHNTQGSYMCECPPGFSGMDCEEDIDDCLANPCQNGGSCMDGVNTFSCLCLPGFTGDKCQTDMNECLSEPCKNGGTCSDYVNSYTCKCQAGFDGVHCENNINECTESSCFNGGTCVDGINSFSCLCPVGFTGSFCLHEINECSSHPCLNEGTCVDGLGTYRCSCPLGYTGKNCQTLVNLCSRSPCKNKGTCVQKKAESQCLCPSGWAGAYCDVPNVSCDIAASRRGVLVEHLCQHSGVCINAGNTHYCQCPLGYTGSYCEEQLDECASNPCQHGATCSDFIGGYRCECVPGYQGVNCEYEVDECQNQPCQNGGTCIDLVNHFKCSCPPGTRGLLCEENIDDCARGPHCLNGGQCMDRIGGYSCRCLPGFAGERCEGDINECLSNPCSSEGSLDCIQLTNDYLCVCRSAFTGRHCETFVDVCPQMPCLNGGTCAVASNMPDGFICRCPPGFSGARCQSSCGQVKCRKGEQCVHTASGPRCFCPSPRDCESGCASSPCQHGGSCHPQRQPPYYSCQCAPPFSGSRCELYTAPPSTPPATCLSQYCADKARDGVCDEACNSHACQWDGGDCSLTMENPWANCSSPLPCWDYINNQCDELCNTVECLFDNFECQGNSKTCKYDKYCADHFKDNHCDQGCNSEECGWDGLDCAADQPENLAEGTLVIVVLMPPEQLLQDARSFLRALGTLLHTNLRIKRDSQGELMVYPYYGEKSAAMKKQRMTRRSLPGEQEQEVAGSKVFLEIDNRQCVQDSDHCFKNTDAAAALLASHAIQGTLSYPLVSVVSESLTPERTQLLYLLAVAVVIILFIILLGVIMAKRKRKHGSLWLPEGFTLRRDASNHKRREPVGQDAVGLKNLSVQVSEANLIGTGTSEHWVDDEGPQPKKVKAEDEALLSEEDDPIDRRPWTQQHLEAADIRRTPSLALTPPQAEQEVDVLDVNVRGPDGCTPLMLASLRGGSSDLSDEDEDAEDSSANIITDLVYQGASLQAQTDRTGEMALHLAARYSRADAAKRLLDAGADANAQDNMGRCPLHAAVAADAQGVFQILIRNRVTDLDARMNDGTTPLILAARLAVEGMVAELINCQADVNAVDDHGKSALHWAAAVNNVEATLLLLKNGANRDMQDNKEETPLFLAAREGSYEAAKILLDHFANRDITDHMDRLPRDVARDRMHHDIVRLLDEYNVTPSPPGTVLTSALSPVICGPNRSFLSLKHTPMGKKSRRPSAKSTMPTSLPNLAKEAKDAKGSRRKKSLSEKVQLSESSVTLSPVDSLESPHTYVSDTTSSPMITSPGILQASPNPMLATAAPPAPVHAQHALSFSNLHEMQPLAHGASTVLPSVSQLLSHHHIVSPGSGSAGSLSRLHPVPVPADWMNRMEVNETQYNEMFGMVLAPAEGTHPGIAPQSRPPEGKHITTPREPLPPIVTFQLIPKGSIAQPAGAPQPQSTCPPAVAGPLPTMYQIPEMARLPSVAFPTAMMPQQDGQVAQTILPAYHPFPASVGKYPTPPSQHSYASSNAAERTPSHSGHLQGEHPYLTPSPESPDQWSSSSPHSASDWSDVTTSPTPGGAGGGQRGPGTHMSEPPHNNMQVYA
Sequence of Pro-neuregulin-1, membrane-bound isoform (Homo sapiens) (Q02297 whole entry, looked up, the tested form may be a part, canonical isoform): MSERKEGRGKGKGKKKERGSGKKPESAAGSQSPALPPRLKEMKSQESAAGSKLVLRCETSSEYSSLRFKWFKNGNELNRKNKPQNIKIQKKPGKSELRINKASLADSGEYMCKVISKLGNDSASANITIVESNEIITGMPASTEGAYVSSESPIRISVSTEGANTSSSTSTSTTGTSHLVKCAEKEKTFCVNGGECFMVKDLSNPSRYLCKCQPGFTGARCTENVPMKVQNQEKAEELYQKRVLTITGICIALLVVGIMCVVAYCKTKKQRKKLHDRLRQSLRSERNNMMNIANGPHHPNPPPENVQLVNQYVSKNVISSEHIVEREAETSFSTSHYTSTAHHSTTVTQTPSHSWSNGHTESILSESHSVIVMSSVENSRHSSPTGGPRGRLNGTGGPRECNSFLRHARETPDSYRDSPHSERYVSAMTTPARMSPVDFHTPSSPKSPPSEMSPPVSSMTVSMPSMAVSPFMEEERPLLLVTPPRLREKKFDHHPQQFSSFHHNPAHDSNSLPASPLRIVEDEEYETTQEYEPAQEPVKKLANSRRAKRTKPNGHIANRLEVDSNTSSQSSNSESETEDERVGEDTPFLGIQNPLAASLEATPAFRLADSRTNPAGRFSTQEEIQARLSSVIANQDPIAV
Sequence of Torsin-1A-interacting protein 2 (Homo sapiens) (Q8NFQ8 whole entry, looked up): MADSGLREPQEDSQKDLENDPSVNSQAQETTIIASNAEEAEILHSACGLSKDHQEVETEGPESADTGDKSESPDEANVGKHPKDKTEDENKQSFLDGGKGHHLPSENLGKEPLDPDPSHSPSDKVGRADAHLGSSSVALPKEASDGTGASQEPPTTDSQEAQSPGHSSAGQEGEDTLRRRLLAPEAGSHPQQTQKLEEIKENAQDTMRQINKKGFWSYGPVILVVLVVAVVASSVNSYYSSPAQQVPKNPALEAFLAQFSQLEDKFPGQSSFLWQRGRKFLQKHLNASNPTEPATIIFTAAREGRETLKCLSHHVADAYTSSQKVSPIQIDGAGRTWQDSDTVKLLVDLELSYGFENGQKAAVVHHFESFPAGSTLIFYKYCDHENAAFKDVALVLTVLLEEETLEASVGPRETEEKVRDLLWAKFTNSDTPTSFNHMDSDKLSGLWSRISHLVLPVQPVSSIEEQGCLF

Structure (SMILES)	composite z-score [1]	composite z-score [2]	composite z-score [3]	composite z-score [4]	composite z-score [5]	composite z-score [6]	composite z-score [7]	z-score [8]	composite z-score [9]	composite z-score [10]	composite z-score [11]	z-score [12]	z-score [13]	z-score [14]	composite z-score [15]	z-score [16]	composite z-score [17]	composite z-score [18]	composite z-score [19]	composite z-score [20]
C=CCC(OC(C)=O)[C@@H]1[C@@H](N(Cc2cccc3ccccc23)C(=O)c2cccc3ccccc23)c2cc(OCCCO)ccc2N1C(=O)c1ccc(-c2ccccc2)cc1 (stereo not given in full)	-0.0699	0.103	-0.105	0.0552	-0.603	0.523	-0.825	-1.66 (inactive)	0.234	0.607	0.159	-0.551 (inactive)	0.169 (inactive)	-0.725 (inactive)	0.465	-0.61 (inactive)	-0.027	0.163	-0.287	-0.0104
C=C(CCCC)/C(=C/C[C@@H](OC(=O)c1ccncc1)c1ccccc1OCCO)c1cnc2ccccc2c1	-0.5	0.517	0.165	1.17	1.33	0.611	1.04	-1.53 (inactive)	0.574	0.469	1.55	-0.868 (inactive)	-1.2 (inactive)	1.65 (inactive)	1.26	0.514 (inactive)	-0.127	1.9	1.05	-0.0028
O=C1O[C@@H](c2ccccc2)[C@@H](c2ccccc2)N2[C@@H](c3ccccc3OCCO)[C@]3(C(=O)Nc4ccc(C#CCCO)cc43)[C@@H](C(=O)N3CCCCCCC3)[C@H]12	4.01	2.76	1.1	1.47	1.83	2.86	1.35	-3.55 (inactive)	3.89	2.64	1.53	0.295 (inactive)	-4.61 (inactive)	1.33 (inactive)	5.16	-0.798 (inactive)	1.99	2.28	1.01	1.49
CC(C)C[C@@H]1NC(=O)[C@@H]2C[C@H](C(=O)NCCCCN(C)C)[C@H](c3cccc(OCCO)c3)N2C1=O	0.0116	1.47	-0.143	-0.242	-0.416	0.204	1.19	6.17 (inactive)	-0.612	-0.192	0.751	-1.01 (inactive)	0.162 (inactive)	-1.01 (inactive)	2.85	0.659 (inactive)	-0.0258	0.592	-0.087	-0.183
COc1cc2c(cc1OC)CN(C(=O)[C@@H]1[C@H]3C(=O)O[C@H](c4ccccc4)[C@H](c4ccccc4)N3[C@H](c3ccc(OCCO)cc3)[C@@]13C(=O)Nc1ccc(C#CC4(O)CCCCCC4)cc13)CC2	-0.543	0.416	0.0246	1.15	1.14	1.67	1.15	-0.921 (inactive)	0.528	-0.6	1.54	0.972 (inactive)	0.888 (inactive)	5.25 (inactive)	3.19	2.32 (inactive)	-0.438	1.47	1.08	-0.244
CCOC(=O)C1=CC[C@@H](c2ccc(OCc3ccccc3)c(OC)c2)N(S(=O)(=O)c2ccc(C)cc2)[C@H]1c1ccc(SC)cc1	0.152	0.718	0.162	1.02	1.54	0.876	1.11	-0.895 (inactive)	1.67	0.245	1.1	-0.448 (inactive)	0.236 (inactive)	1.94 (inactive)	3.21	-0.628 (inactive)	0.347	0.257	1.12	0.206
[N-]=[N+]=NCc1ccccc1C[C@@]1(C(=O)N2CCOCC2)N=C(c2ccc(OCCCO)cc2)O[C@@H]1c1ccccc1	0.458	0.572	0.0654	1	1.44	1.79	1.1	-4.48 (inactive)	0.705	0.0749	1.42	-1.11 (inactive)	-1.72 (inactive)	33 (active)	3.33	0.386 (inactive)	0.349	-0.519	0.553	0.801
CCC(CC)C(O)C1C=CC2C(=O)N(c3ccccc3)C(=O)C2N1Nc1ccc(C(C)C)cc1 (stereo not given)	0.251	-0.207	0.0495	0.687	1.64	1.23	1.28	-0.963 (inactive)	1.21	-0.195	1.43	0.727 (inactive)	0.065 (inactive)	1.23 (inactive)	3.12	-0.63 (inactive)	0.0659	0.152	1.03	0.118
COCCCNC(=O)[C@]1(CCS(=O)(=O)c2ccccc2)N=C(c2ccc(OCCCO)cc2)O[C@@H]1c1ccccc1CN=[N+]=[N-]	0.688	1.32	0.418	0.948	1.63	1.79	1.14	0.174 (inactive)	1.44	-0.0518	1.55	1.52 (inactive)	0.971 (inactive)	2.59 (inactive)	3.47	0.773 (inactive)	0.417	0.896	1.02	0.455
COCCCNC(=O)[C@@]1(Sc2ccc(C)cc2)CC(=O)N(C2CCCCC2)[C@@H]1c1ccc(CO)cc1	0.863	-0.596	0.0019	0.0381	-0.957	-0.113	-0.119	-0.721 (inactive)	-0.37	-0.191	1.08	-0.858 (inactive)	0.478 (inactive)	-0.874 (inactive)	2.96	0.195 (inactive)	0.0977	-0.804	0.0236	-0.221
COC(=O)[C@@]1(Cc2ccccc2N=[N+]=[N-])N=C(c2ccc(OCCCO)cc2)O[C@H]1c1ccccc1N=[N+]=[N-]	0.663	0.192	0.0131	-0.0009	0.648	0.859	1.27	-0.492 (inactive)	0.214	-0.0123	1.54	-1.13 (inactive)	-3.84 (inactive)	26.2 (active)	2.05	1.51 (inactive)	0.258	0.717	0.647	-0.0211
